Measurements as given in PubChem BioAssay (Tox21).
Records with an inconclusive call do not appear. Entries that show only a call come without a potency. Active and inactive are the calls of the source. The call rests on the fitted dose curve.

experiment: qHTS assay to identify small molecule agonists of the endoplasmic reticulum stress response signaling pathway - cell viability counter screen (AID 1159517); conditions: ESRE-bla HeLa viability, CellTiter-Glo luminescence, 5 h; series mostly up to 61 µM; further: nearly all actives have a fitted effect of over 50% in size
Excerpt: U.S. Tox21 Program National Center for Advancing Translational Sciences [NCATS] NIH Chemical Genomics Center [NCGC] U.S. Environmental Protection Agency [EPA] National Institutes of Environmental Health Sciences [NIEHS] National Toxicology Program [NTP] U.S. Food and Drug Administration [FDA] Tox21 Assay Overview: Endoplasmic Reticulum (ER) plays an important role in cellular signaling, protein folding/maturation, stress response, lipid biosynthesis, calcium storage and release etc. Under stress conditions, proteins in ER misfold or unfold, and leading to the expression of ER stress responsive genes. ER stress has been associated with a variety of pathophysiological conditions such as cancer, inflammation, neurodegenerative diseases, diabetes, ischemic heart disease etc. To identify the compounds that induce ER stress response, an ER stress reporter cell line, CellSensor ESRE-bla HeLa (Life Technologies, Carlsbad, CA) containing a beta-lactamase reporter gene under control of the Endoplasmic reticulum Stress Response Element (ESRE) was used to screen Tox21 10K compound library. The cytotoxicity of the Tox21 compound library against the ESRE-bla HeLa cell line was tested in parallel by measuring cell viability using the CellTiter-Glo assay in the same wells.
Tox21 Assay Protocol Summary: ESRE-bla HeLa cells were dispensed at 1,500 cells/6 uL of assay medium per well into black wall/clear-bottom 1536-well plates using a Multidrop Combi (ThermoFisher Scientific, Waltham, MA) dispenser. After the assay plates were incubated at 37 C and 5% CO2 for an overnight, 23 nL of compounds dissolved in DMSO, positive controls or DMSO only was transferred to the assay plate by a Pintool station (Kalypsys, San Diego, CA). The assay plates were incubated at 37 C and 5% CO2 for 5 hr. One uL of LiveBLAzer B/G FRET substrate (Life Technologies) was added using a FRD (Flying Reagent Dispenser, Aurora Discovery, San Diego, CA) and the plates were incubated at room temperature for 2 hr. Fluorescence intensity (405 nm excitation, 460 nm and 530 nm emissions) was measured using an Envision plate reader (PerkinElmer, Shelton, CT). For cytotoxicity, 4 ul/well of CellTiter-Glo reagent was added into the assay plates using an FRD. After 30 min incubation at room temperature, the luminescence intensity was measured using a ViewLux plate reader (PerkinElmer).

| SMILES | Potency |
| --- | --- |
| CCN(CC)CCNC(=O)COc1ccc(OC)cc1 | inactive |
| CC(CN(C)C)C(C)(O)Cc1ccc(Cl)cc1 (stereo not given) | inactive |
| CC1(C)S[C@@H]2[C@H](NC(=O)C(c3ccccc3)S(=O)(=O)O)C(=O)N2[C@H]1C(=O)O (stereo not given in full) | inactive |
| OC1(c2ccccc2)CCNCC1 | inactive |
| CCCCCCCC/C=C\CCCCCCCCCCCC(=O)O | inactive |
| C=CCc1ccccc1OCC(O)CNC(C)C (stereo not given) | inactive |
| Cc1[nH]cnc1CN1CCc2c(c3ccccc3n2C)C1=O | inactive |
| NCCNCCO | inactive |
| O=C1c2ccccc2C(=O)N1CCc1noc(-c2ccc(CN3CCCCCC3)s2)n1 | inactive |
| O=C1c2ccccc2C(=O)C1c1ccc(Br)cc1 | inactive |
| Nc1cccc2c1CN(C1CCC(=O)NC1=O)C2=O (stereo not given) | inactive |
| CCCCCCCC/C=C\CCCCCCCCO | inactive |
| CO/N=C(/C(=O)N[C@@H]1C(=O)N2C(C(=O)O)=C(COC(N)=O)CS[C@H]12)c1ccco1 | inactive |
| CCC(C)COC(=O)CC(C)C (stereo not given) | inactive |
| O=C(OCC(O)CO)c1ccccc1Nc1ccnc2cc(Cl)ccc12 (stereo not given) | inactive |
| Cc1ccc(C(C)(C)O)cc1 | inactive |
| O=C1NCCN1CCO | inactive |
| CC1(C)[C@H](C(=O)O)N2C(=O)C[C@H]2S1(=O)=O | inactive |
| C[C@@H](CN(C)C)CN1c2ccccc2Sc2ccccc21 | inactive |
| C1C[C@@H]2[C@H]3CC[C@H](C3)[C@@H]2C1 | inactive |

| SMILES | Potency |
| --- | --- |
| CCCCCC[C@@H](O)C/C=C\CCCCCCCC(=O)O | inactive |
| Clc1ccc(Nc2nnc(Cc3ccncc3)c3ccccc23)cc1 | inactive |
| CC(C)=CCC1C(=O)N(c2ccccc2)N(c2ccccc2)C1=O | inactive |
| CC(=O)Oc1ccc([N+](=O)[O-])cc1CCl | inactive |
| COc1ccccc1N1CCN(CCCCNC(=O)c2ccc(-c3ccc(C(C)=O)cc3)cc2)CC1 | inactive |
| CCC(=O)OC | inactive |
| CC1(C)[C@@H](OC(=O)CCC(=O)O)CC[C@]2(C)[C@H]3C(=O)C=C4[C@@H]5C[C@@](C)(C(=O)O)CC[C@]5(C)CC[C@@]4(C)[C@]3(C)CC[C@@H]12 | inactive |
| CC(=O)N/N=C/c1ccc([N+](=O)[O-])o1 | inactive |
| C[C@@H](O)[C@H]1C(=O)N2C(C(=O)O)=C([C@H]3CCCO3)S[C@H]12 | inactive |
| CCCCCCCCCCCCCCN(CCO)CCO | inactive |
| CC(C)C[C@H](NC(=O)[C@H](CCc1ccccc1)NC(=O)CN1CCOCC1)C(=O)N[C@@H](Cc1ccccc1)C(=O)N[C@@H](CC(C)C)C(=O)[C@@]1(C)CO1 | inactive |
| O=C(/C=C/c1ccccc1)OCCc1ccccc1 | inactive |
| CCC(C)(C)OC | inactive |
| O=c1cc(-c2ccccc2)oc2cc(O)cc(O)c12 | inactive |
| CCOC(=O)c1ccc(C#Cc2ccc3c(c2)C(C)(C)CCS3)nc1 | inactive |
| O=C1CCCCCCCCCCOCCCCO1 | inactive |
| O=[N+]([O-])c1ccc(Nc2ccc(Nc3ccccc3)c(S(=O)(=O)O)c2)c([N+](=O)[O-])c1 | inactive |
| CC(O)c1ccccc1 (stereo not given) | inactive |
| CC(=O)[C@H]1[C@H](C#N)C[C@H]2[C@@H]3CC=C4C[C@@H](O)CC[C@]4(C)[C@H]3CC[C@@]21C | inactive |
| CC1=Nc2ccc3ccccc3c2C1(C)C | inactive |
